Screening data from PubChem BioAssay.
This is a sample that favours compounds with a hit; in the whole collection about 3.5% have one here.
GPR151 ag: activators of human GPR151; Q8TDV0; PathHunter beta-arrestin GPR151 cells, luminescence; activation, % at 11.2 µM; 1% of 650,000 active; AID 1508602; in the data active = activation above about 4.9%
FBW7 activator: activators of human E3 ligase FBW7; Q969H0; AlphaScreen FBW7–phospho-cyclin E peptide binding, activator screen; normalized activity (activation), % at 26.1 µM; 0.13% of 650,000 active; in the data active = normalized activity above about 1.9%;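 also: purified mutant Fbw7 with reduced substrate affinity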
TEAD-YAP inh: TEAD-YAP interaction inhibition. HEK-TIYL cells, TEAD-Gal4/YAP UAS-luciferase luminescence. inhibition, % at 9.12 µM. AID 1259422. 1.4% of 640,000 active; in the data active = inhibition above about 32%
MITF inh: inhibitors of human MITF; O75030; AlphaScreen MITF homodimerization, bead proximity signal; inhibition, % at 2.6 µM; 0.91% of 650,000 active; in the data active = inhibition above about 50%
Target sequence (O75030 whole entry, looked up): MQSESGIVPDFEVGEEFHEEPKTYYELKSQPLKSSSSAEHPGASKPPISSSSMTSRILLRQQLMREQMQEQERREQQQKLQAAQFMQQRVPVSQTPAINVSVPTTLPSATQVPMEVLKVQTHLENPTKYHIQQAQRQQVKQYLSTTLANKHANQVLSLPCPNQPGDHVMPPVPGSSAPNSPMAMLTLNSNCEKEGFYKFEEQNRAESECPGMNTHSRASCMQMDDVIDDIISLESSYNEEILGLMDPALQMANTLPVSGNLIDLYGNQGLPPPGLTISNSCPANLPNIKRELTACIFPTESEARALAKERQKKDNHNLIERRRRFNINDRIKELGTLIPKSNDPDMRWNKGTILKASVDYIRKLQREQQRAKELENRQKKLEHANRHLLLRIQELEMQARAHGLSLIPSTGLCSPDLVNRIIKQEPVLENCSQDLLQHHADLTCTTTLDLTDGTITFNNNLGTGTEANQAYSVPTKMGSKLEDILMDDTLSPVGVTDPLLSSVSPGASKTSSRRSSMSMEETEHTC
GPR151 confirm: confirmation of human GPR151 activators | activation, % at 11.2 µM | 6,700 tested, under 10 active | shares compounds with GPR151 ag | GPR151 PathHunter beta-arrestin cells, luminescence, 90 min; % of EA-reagent control over plate median;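 active = mean percent activation across replicates above the confirmation screen cutoff of 4.91%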
GPR119 ag: counter-screen for GPR151 activators: effect on human GPR119; 0.3% of 6,700 active; shares compounds with GPR151 ag; GPR119 PathHunter beta-arrestin cells, luminescence, 90 min; 0 = compound-well median, 100 = enzyme-acceptor control; AID 1508611; activation, % at 11.2 µM;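 active = mean percent activation in the counterscreen above 29.09%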;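 also: counterscreen on off-target GPR119 to flag nonselective hits from the GPR151 activator screen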
Numbers stand for hits; n = inactive; x = not tested or not shown; ! = not active in a repeat.

SMILES	GPR151 ag	FBW7 activator	TEAD-YAP inh	MITF inh	GPR151 confirm	GPR119 ag
O=C(CCCn1c(=O)[nH]c2ccccc2c1=O)N1CCN(c2ccc(Cl)cc2)CC1	5.5	n	n	n	n	n
COc1ccc(OC)c(NC(=O)CSc2nc3n[nH]c(C)c3c(=N)n2-c2ccc(Cl)c(C)c2)c1	n	n	n	n	x	x
Cc1cc(C)c2nc(N(CCn3cccn3)C(=O)C3CC3)sc2c1	6.1	n	n	n	n	n
Cc1nonc1OCCCNc1ccc([N+](=O)[O-])cc1	n	n	n	n	x	x
O=C(Cc1ccccc1)Nc1cnn(-c2cccc(C(=O)Nc3cccc(CN4CCOCC4)c3)c2)c1	5.2	n	n	n	n	n
NC(=O)c1cccc(-c2ccc(C(=O)NC3CC3)cc2)c1	n	n	n	n	x	x
CCOc1cc(CN2CCc3nnc(C(NS(C)(=O)=O)C(C)C)n3CC2)ccc1O (configuration not stated)	8.1	n	n	n	n	n
COc1ccc(S(=O)(=O)n2nnc3ccccc32)cc1C	n	n	n	n	x	x
Cc1cc(C)c2c(c1)[C@@H]1C=CC[C@@H]1[C@H](c1ccc(C(=O)O)cc1)N2	n	n	n	n	x	x
Cc1nc2ccccc2n1CC(=O)N1CCc2c(nc(N3CCCC3)[nH]c2=O)C1	17	n	n	n	n	n
CN(CCOc1ccccc1)Cc1nc(-c2ccccc2)no1	9.5	n	n	n	n	n
CCOc1ccc(N(C(C)C(=O)NCc2cccnc2)S(C)(=O)=O)cc1 (configuration not stated)	n	n	n	n	x	x
CC(C)=CCN1CCN(Cc2ccc(-n3cccn3)cc2C)CC1CCO (configuration not stated)	11	n	n	n	n	n
c1ccc(CN2CCN(Cc3nnnn3Cc3cccs3)CC2)cc1	5.9	n	n	n	n	n
COC(=O)C(NC(=O)c1ccc(Cl)cc1)(Nc1nc(C2CC2)cs1)C(F)(F)F (configuration not stated)	5.2	n	n	n	n	n
O=C(CN1Cc2ccccc2C1=O)NCC1CCN(Cc2ccc(F)cc2)CC1	n	n	n	n	x	x
COc1cccc(C(C[N+](=O)[O-])c2c[nH]c3ccccc23)c1OC (configuration not stated)	n	n	n	n	x	x
Cc1ccc(N2CC(NC(=O)C3CCCC3)CC2=O)cc1C (configuration not stated)	5.5	n	n	n	n	n
CCc1c(C#N)c(N)nc(SCC(=O)c2cc3ccccc3oc2=O)c1C#N	9.9	n	n	n	n	n
CC(C)(C)N1C(=O)c2ccc(C(=O)Nc3ccc([N+](=O)[O-])cc3Cl)cc2C1=O	6.6	n	n	n	n	n
Cc1cccc(NC(=O)C(=O)NC2CCCCC2)c1	5.5	n	n	n	n	n
CN(C)c1ccc(N=Cc2ccccc2)cc1	n	n	n	n	x	x
COC(=O)c1ccc(C(=O)OC)c(NC(=O)CSc2nnc(-c3ccco3)o2)c1	n	n	n	n	x	x
O=C(c1nc2ccc(Cl)cn2c1CNCC1COCCO1)N1CCc2ccccc2C1 (configuration not stated)	9.8	n	n	n	n	n
COc1ccc(N2C(=O)CN(Cc3cnn(C)c3C)CC23CCCC3)cc1	n	n	n	n	x	x
SMILES	GPR151 ag	FBW7 activator	TEAD-YAP inh	MITF inh	GPR151 confirm	GPR119 ag
COc1ccc(C(=O)Nc2nc3ccccc3n2C)cc1	n	n	n	n	x	x
COc1ccccc1C(=O)Nc1ccc2c(C)cc(=O)oc2c1	17	n	n	n	n	n
CCC(=O)Nc1nnc(-c2ccc3c(c2)CCCC3)o1	n	n	n	n	x	x
COc1cccc(OC)c1OCC(O)CN1CCN(c2ccccc2)CC1 (configuration not stated)	6.3	n	n	n	n	n
COc1cc([N+](=O)[O-])ccc1NC(=O)N1CC(C)OC(C)C1 (configuration not stated)	7.0	n	n	n	n	n
O=C1S/C(=C/c2ccc(F)cc2)C(=O)N1CN1CCCC1	n	n	n	n	x	x
CC(=O)O[C@]1(C(C)=O)CCC2C3C[C@H](C)C4=CC(=O)CC[C@]4(C)C3CC[C@@]21C (some centres not stated)	n	n	n	n	x	x
CN1CCN(C(CNC(=O)Nc2ccc(F)cc2)c2ccc3c(c2)CCN3C)CC1 (configuration not stated)	n	n	n	n	x	x
CN(Cc1ccccc1)C(=O)Cn1ncc2ccsc2c1=O	5.6	n	n	n	n	n
